ELG1 DNA repair: blocks ELG1-dependent DNA repair in HEK293T cells; 330,000 compounds, 2.3% hits; Potency, µM (top dose mostly 46.1 µM), inactives show at the highest dose activity change, negative = inhibition, hits mostly inhibitors; HEK293T ELG1-luciferase reporter, luminescence, 16 h; DNA damage induced by 5-fluorouridine; note: % is set by controls: 0 for no effect and ±100 for the full control effect; nearly all actives have a fitted effect of over 55% in size
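In this reporter screen, reduction of luminescence relative to DMSO vehicle indicated activity. Compounds and 5-fluorouridine were added together to 2,000 cells per well, incubated for 16 hr at 37 °C, then developed with ONE-Glo.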
NPC1 prom act: activates the NPC1 promoter; Huh7 NPC1 promoter luciferase reporter, 24 h; Potency, µM (highest dose often 9.22 µM), inactives show top-dose activation, hits mostly activators; 320,000 compounds, 2.4% hits; AID 485313; note: % of control where 0% means no effect; nearly all actives have a fitted effect of over 60% in size
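Luminescence read-out of NPC1 promoter-driven luciferase in stably transfected Huh7 cells; compounds delivered in DMSO and left 24 h at 37C, 5% CO2, qHTS titration format.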
FLuc modulator: firefly luciferase modulation, counter-screen for miR-21 project; P08659; purified FLuc, Km substrates, luminescence inhibition; Potency, µM (top dose mostly 57.5 µM), for the others: at the top dose activity change, negative = inhibition, usual class: inhibitors; 360,000 compounds, 6.9% hits; AID 588342;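 note: plate controls were vehicle for no effect and reference inhibitor for full effect; nearly all actives have a fitted effect of over 55% in size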
Target sequence (P08659 whole entry, looked up): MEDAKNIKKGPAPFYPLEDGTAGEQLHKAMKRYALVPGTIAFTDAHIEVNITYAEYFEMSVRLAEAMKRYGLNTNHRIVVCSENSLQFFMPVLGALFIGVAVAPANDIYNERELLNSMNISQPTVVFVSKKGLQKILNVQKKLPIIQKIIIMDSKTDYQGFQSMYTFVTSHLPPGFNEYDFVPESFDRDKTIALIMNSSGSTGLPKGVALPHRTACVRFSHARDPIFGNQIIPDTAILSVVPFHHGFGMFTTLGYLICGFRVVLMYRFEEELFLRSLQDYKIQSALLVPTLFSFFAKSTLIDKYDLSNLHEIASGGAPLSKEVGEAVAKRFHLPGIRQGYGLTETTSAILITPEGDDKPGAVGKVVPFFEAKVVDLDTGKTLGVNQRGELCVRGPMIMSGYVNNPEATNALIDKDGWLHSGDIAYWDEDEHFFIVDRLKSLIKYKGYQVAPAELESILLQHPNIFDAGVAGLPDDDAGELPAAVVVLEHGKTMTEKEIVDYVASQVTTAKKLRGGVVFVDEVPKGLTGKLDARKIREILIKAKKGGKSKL
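Purified P. pyralis luciferase (10nM final) with 10uM D-luciferin and 10uM ATP (Km levels) in 50mM Tris acetate pH 7.5, 10mM Mg acetate, 0.01% Tween-20, 0.05% BSA; qHTS 6-point titration, ~60 µM downward; luminescence read.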
ELG1 genotoxic: induces genotoxicity in HEK293T cells with luciferase-tagged ELG1. HEK293T ELG1-luciferase reporter, luminescence, 16 h. Potency, µM (top dose mostly 46 µM), without a hit: top-dose activity change, positive = activation, actives largely listed as activators. 330,000 compounds, 1.3% hits. AID 504466; note: % of control where 0% means no effect; nearly all actives have a fitted effect of over 60% in size
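Quantitative HTS format in 1536-well plates. HEK293T ELG1-luciferase reporter cells receive test compound and are incubated 16 hr at 37 °C, 5% CO2; ONE-Glo added, 30 min room temperature, then luminescence read.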
SMN2 splice enh: SMN2 splice variant enhancement | Potency, µM (top dose mostly 46.1 µM), inactives show at the top dose activity change, positive = activation, actives largely listed as activators | 210,000 compounds, 2.8% hits | HEK293 SMN2-luciferase splicing reporter, luminescence, 30-36 h; note: % of control where 0% means no effect; nearly all actives have a fitted effect of over 55% in size
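qHTS luciferase splicing reporter: luminescence rises when SMN2 exon 7 is included in transfected HEK293 cells. Compound exposure lasted 30-36 h at 37C, with 4.5 mM final sodium butyrate as control, followed by a ONE-Glo read.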
Rab9 prom act: activators of Rab9 promoter; Huh7 Rab9 promoter-luciferase reporter, luminescence, 24 h; Potency, µM (highest dose often 9.22 µM), inactives show at the top dose activation, negative = inhibition, most hits filed as activators; 320,000 compounds, 2.8% hits; AID 485297; note: % of control where 0% means no effect; nearly all actives have a fitted effect of over 60% in size
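Luminescence from Amplite-detected luciferase (10 minutes, ambient) reports Rab9 promoter activation. Before that, stable Rab9-luciferase Huh7 cells (1500/well, reduced-serum OP-MEM I plus 10% FBS) were exposed to compound for 24 hours at 37C.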
* = called active by the depositor; ? = inconclusive; / = no result given; [ ] = remark or other dose. A selection: hits, their analogues and other compounds. The true share with any hit is near 9.2%. Calls come from the whole dose curve; as a rule, active = well fitted curve in the direction sought with a large enough effect; inconclusive = small, poorly fitted or top-dose-only effect, or another doubt; inactive = no such curve, though single readings can be large; an effect the other way counts as inactive or inconclusive. Potency is the fitted concentration of half-maximal effect.

SMILES	ELG1 DNA repair	NPC1 prom act	FLuc modulator	ELG1 genotoxic	SMN2 splice enh	Rab9 prom act
CC(=O)c1ccc(NC(=O)c2ccc3nc(C)sc3c2)cc1	?	2µM*	?	?	/	2.82µM*
COc1cccc(C2CC(=O)Nc3cc4c(cc32)OCCO4)c1OC(C)C (stereo not given)	?	2.2%	6.5%	-0.7%	8.3%	-0.5%
CCCn1c(O)c(N=Nc2ccc3ccccc3n2)c2ccccc21	?	1µM*	8.49µM*	?	?	0.708µM*
CCOC(=O)N/N=C/c1ccccc1OCc1ccc(Cl)cc1	2.9%	-1.9%	15.1µM*	2.3%	27.0%	-4.7%
CC(=O)c1ccccc1OC(=O)COc1ccc([N+](=O)[O-])cc1	-2.2%	-1.2%	?	0.1%	/	-0.9%
Cc1nc(N)sc1-c1csc(Nc2cccc(O)c2)n1	-27.0%	3.55µM*	10.7µM*	?	/	3.5%
N/N=C(\Cc1cscn1)c1ccc(O)cc1O	23.1µM*	-9.0%	0.7%	0.9%	/	-7.7%
O=C(Nc1ccccn1)c1cccc(S(=O)(=O)N2CCCc3ccccc32)c1	?	-3.3%	-1.6%	-2.7%	/	-4.6%
COCCn1c(=S)[nH]c2cc(C(=O)N3CCN(Cc4ccc5c(c4)OCO5)CC3)ccc2c1=O	5.17µM*	-22.7%	-4.0%	1.3%	-42.7%	-24.2%
CC(=O)c1ccc(NC(=O)CSc2nnc(NC(=O)NC3CCCCC3)s2)cc1	/	/	0.477µM*	/	/	/
CCN(CC(=O)Nc1ccc(NC(C)=O)cc1)C(=O)c1ccc2c(c1)OCCO2	8.7%	0.2%	-5.6%	-2.1%	/	-3.1%
CCCCOC(=O)c1ccc(NC(=O)/C=C/c2cccs2)cc1	?	-0.3%	?	0.8%	-24.7%	3.5%
Cc1ccc(S(=O)(=O)Nc2ccnc3ccccc23)cc1	-12.4%	-2.8%	-0.2%	-1.2%	-34.7%	-5.5%
COc1cc(Cl)ccc1OCc1cc(C(=O)NCC(C)(C)N2CCOCC2)no1	?	22.6%	15.1µM*	13.2%	/	28.7%
COc1ccc(N2CC(C(=O)N/N=C/c3ccc(C)cc3)CC2=O)cc1 (stereo not given)	-10.4%	-29.9%	-0.5%	2.3%	-22.0%	-29.6%
O=C(CSc1ccc(-c2ccc(-n3cccn3)cc2)nn1)Nc1ccccc1F	?	13.5%	0.601µM*	?	/	1.8%
Cc1cc(C)c2nc(N3CCC(C(=O)NCc4ccccn4)CC3)sc2c1	?	11.5%	16.9µM*	1.1%	-31.8%	20.6%
CCOC(=O)c1cc(-c2ccc3c(c2)OCCO3)n[nH]1	?	3.16µM*	2.39µM*	?	/	1.58µM*
CN(C)CCCNC(=O)c1ccc(-c2cc(O)c3ncccc3c2)cc1	?	-4.4%	-3.3%	13.8%	/	-6.0%
N/C(Cc1ccc([N+](=O)[O-])cc1)=N\OC(=O)c1ccco1	-10.7%	-1.3%	-3.2%	-0.4%	/	-2.7%
O=C(NNC(=O)c1ccc(NC(=O)c2ccccc2)cc1)c1ccc(F)cc1	3.8%	0.6%	0.5%	18.3µM*	/	7.7%
CCCNC(=O)c1ccc2c(c1)N=C(C)c1c(C)ccc(C)c1S2	/	/	?	/	3.98µM*	/
O=C(CCc1ccccc1)OCC(=O)c1ccc([N+](=O)[O-])cc1	-6.8%	-4.6%	-1.4%	1.6%	2.7%	1.0%
CNCC[C@H](Oc1ccccc1OC)c1ccccc1	/	/	/	/	-12.5%[20.6 µM]	/
O=C1NC(=O)C2(COC(c3cccnc3)OC2)S1 (stereo not given)	10.5%	0.0%	-0.8%	1.9%	-2.0%	-12.4%
SMILES	ELG1 DNA repair	NPC1 prom act	FLuc modulator	ELG1 genotoxic	SMN2 splice enh	Rab9 prom act
COCC(C)n1c(C)cc(C(=O)COc2ccc(N(C)S(=O)(=O)c3ccc(NC(C)=O)cc3)cc2)c1C (stereo not given)	4.11µM*	-2.7%	?	-2.2%	/	-5.8%
CN(C)c1ccc(C=C2C(=O)OC(C)(C)OC2=O)cc1	-1.5%	-6.1%	19µM*	-6.9%	-28.5%	-1.3%
O=C(NCC1CCCO1)c1cccc(Oc2ccccc2)c1 (stereo not given)	?	21.3%	16.9µM*	?	/	?
CC1(C)CC(=O)c2cnc(N3CCc4ccccc4C3)nc2C1	?	2.82µM*	2.69µM*	1.84µM*	-34.9%	?
Cc1ccc(NC(=O)c2nnn(Cc3cccc(C(F)(F)F)c3)c2N)c(C)c1	/	/	-1.2%	/	-17.5%	/
COc1ccc(OC)c(C2Nc3c(C)cc(C)cc3-c3cc(C)nn32)c1 (stereo not given)	/	/	-11.7%	/	-25.1%	/
CCN(CC)S(=O)(=O)c1ccc2oc(C(=O)Nc3cc(C)ccc3OC)c(C)c2c1	/	/	-1.2%	/	/	/
N#CCSc1nnc(COc2cccc3ccccc23)n1-c1ccccc1	20.6µM*	-1.0%	3.7%	-10.1%	-55.2%	-5.6%
COC(=O)c1sccc1NC(=O)CC1C(=O)NCCN1C(=O)Nc1ccc(OCc2ccccc2)cc1 (stereo not given)	11.6µM*	-6.6%	?	-2.8%	/	-3.5%
COCCn1c(C)cc(C(=O)COC(=O)C2CC(=O)N(CCc3ccc(OC)c(OC)c3)C2)c1C (stereo not given)	?	17.8%	10.7µM*	8.1%	/	19.4%
CCN(CC)c1ccc(C=C2C(=O)OC(C)(C(C)(C)C)OC2=O)cc1 (stereo not given)	?	-4.7%	-1.4%	1.4%	8.7%	1.6%
O=C(COC(=O)c1ccc(O)cc1)c1ccc2c(c1)OCCO2	?	3.55µM*	1.2µM*	5.17µM*	/	3.98µM*
Cc1cc(C(=O)CSc2nc3ccccc3[nH]2)c(C)n1CC1CCCO1 (stereo not given)	?	?	0.536µM*	-10.4%	-53.4%	?
CC(CC(=O)c1cccs1)CC(=O)c1cccs1	?	2.82µM*	21.3µM*	29.2%	?	2.82µM*
Cc1ccc(C(=O)N/N=C/c2ccc(S(=O)(=O)O)o2)c(Cl)c1	22.0%	-2.4%	15.1µM*	-0.1%	9.2%	-19.6%
N#CCc1ccc(Oc2ncccn2)cc1	?	0.5%	-3.8%	0.2%	/	15.3%
CCN1CCN(c2cc(C)c3cc(NC(=O)c4ccc5c(c4)OCO5)ccc3n2)CC1	?	-3.7%	?	0.3%	8.5%	-4.8%
O=[N+]([O-])c1nn(-c2ccc3c(c2)OCCO3)n(O)c1=NCCC1=CCCCC1	?	?	?	?	?	3.55µM*

Screens from PubChem.
